Sm TGR inh: inhibitors of Schistosoma mansoni thioredoxin glutathione reductase; hit rate 3% among 360,000; purified TGR, DTNB reduction, TNB absorbance 405 nm; AID 485364; Q962Y6; Potency, µM (doses to about 114 µM), for the others: at the top dose activity change, negative = inhibition, hits mostly inhibitors; also: nearly all actives have a fitted effect of over 60% in size
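First, TGR (20 nM dispensed) and NADPH were mixed with compound. Second, a 15 min room-temperature incubation followed. Third, further NADPH and then DTNB were added to start the reaction. Finally, TNB absorbance was monitored kinetically.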
Giardia FBPA inh: blocks Giardia fructose-bisphosphate aldolase activity. A8B2U2. purified Giardia FBPA. hit rate 0.71% among 290,000. Potency, µM (series often up to 59.6 µM), without a hit: at the highest dose activity, negative = inhibition, most hits filed as inhibitors; also: nearly all actives have a fitted effect of over 55% in size
Target sequence (A8B2U2 whole entry, looked up): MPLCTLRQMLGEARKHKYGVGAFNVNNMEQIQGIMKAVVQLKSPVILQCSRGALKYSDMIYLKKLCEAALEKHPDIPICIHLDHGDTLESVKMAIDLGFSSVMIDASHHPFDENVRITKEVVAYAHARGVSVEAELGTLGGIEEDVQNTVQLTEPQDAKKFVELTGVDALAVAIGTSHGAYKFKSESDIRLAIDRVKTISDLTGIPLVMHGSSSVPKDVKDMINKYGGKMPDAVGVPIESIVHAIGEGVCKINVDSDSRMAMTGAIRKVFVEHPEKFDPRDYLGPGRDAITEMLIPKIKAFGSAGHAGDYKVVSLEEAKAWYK
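40 nM FBPA preincubated 10 min at RT with compound (up to 57.5 uM final), then substrate plus GAPDH/TPI/NAD/arsenate coupling and diaphorase/resazurin added. Fluorescence read after 20 min at RT, 525/598 nm.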
AmpC detergent: AmpC beta-lactamase inhibition with detergent present; P00811; AmpC hydrolysis of nitrocefin, absorbance 480 nm, 0.01% Triton; Potency, µM (top dose mostly 114 µM), without a hit: at the top dose activity change, negative = inhibition, usual class: inhibitors; hit rate 0.041% among 370,000; AID 485294;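 also: 0% = no-compound wells and -100% = no-enzyme wells; nearly all actives have a fitted effect of over 25% in size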
Target sequence (P00811 whole entry, looked up): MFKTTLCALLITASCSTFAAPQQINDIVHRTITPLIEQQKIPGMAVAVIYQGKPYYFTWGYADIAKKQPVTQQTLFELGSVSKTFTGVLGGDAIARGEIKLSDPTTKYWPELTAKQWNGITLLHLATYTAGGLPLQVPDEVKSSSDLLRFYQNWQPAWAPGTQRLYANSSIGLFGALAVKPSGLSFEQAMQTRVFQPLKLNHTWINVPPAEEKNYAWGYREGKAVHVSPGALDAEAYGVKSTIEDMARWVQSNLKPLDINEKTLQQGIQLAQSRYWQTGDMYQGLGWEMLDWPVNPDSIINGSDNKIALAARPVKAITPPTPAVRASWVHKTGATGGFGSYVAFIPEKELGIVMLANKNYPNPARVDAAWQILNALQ
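AmpC (5.3 nM in the dispensed reagent) in 20 mM phosphate pH 7.0 with 0.01% (detergent screen) or 0.0001% Triton X-100 was preincubated with compounds for 15 min at room temperature. Nitrocefin was then added from an 800 uM solution, and hydrolysis was followed at 480 nm.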
AmpC no deterg: blocks E. coli AmpC beta-lactamase in detergent-free assay; P00811; AmpC nitrocefin hydrolysis, absorbance 480 nm, 0.0001% Triton; Potency, µM (highest dose often 57.1 µM), for inactives: top-dose activity change, negative = inhibition, usual class: inhibitors; hit rate 0.52% among 330,000;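 also: plate controls were no compound for no effect and no enzyme for full effect; nearly all actives have a fitted effect of over 20% in size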
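AmpC (5.3 nM in the dispensed reagent) in 20 mM phosphate pH 7.0 with 0.01% (detergent screen) or 0.0001% Triton X-100 was preincubated with compounds for 15 min at room temperature. Nitrocefin was then added from an 800 uM solution, and hydrolysis was followed at 480 nm.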
The depositor's hits bear a star; u = inconclusive; x = not tested or not shown; [ ] = another dose, or the depositor's remark. An excerpt weighted towards active compounds, which were near 3.6% of everything screened. Calls follow the shape of the dose curve; as a rule, active = well fitted curve in the direction sought with a large enough effect; inconclusive = small, poorly fitted or top-dose-only effect, or another doubt; inactive = no such curve, though single readings can be large; an effect the other way counts as inactive or inconclusive. Unless noted, % is scaled to controls: 0 for no effect and ±100 for the full control effect; potency is read from the fitted curve at half-maximal effect.

SMILES | Sm TGR inh | Giardia FBPA inh | AmpC detergent | AmpC no deterg
Oc1ccc(-c2cnns2)c(O)c1 | 79µM* | -8% | 1% | 2%
CC(C)C[C@H](NC(=O)[C@H](C)NC(=O)CNC(=O)[C@H](CCCCN)NC(=O)[C@H](CCCN=C(N)N)NC(=O)[C@H](C)NC(=O)[C@H](Cc1ccccc1)NC(=O)[C@@H](N)CCCN=C(N)N)C(=O)N[C@@H](CCCN=C(N)N)C(=O)N[C@@H](CCC(N)=O)C(=O)N[C@@H](CCCCN)C(=O)N[C@@H](CC(N)=O)C(=O)N[C@H](C(N)=O)C(C)C | x | 5% | x | x
O=C(COc1cccc2c1CCN(Cc1ccccc1F)C2=O)N1CCOCC1 | 5% | 1% | 0% | 26%
O=C(O)c1ccc(/C=N/NC(=O)c2ccc(CN3c4cccc5cccc(c45)S3(=O)=O)cc2)cc1 | -10% | -18% | -13% | 28µM*
O=C1c2cccc3cccc(c23)C(=O)N1OS(=O)(=O)c1ccc(Cl)cc1 | -14% | 1% | -12% | -27%
O=C(COC(=O)c1nc(Cl)c(Cl)c(Cl)c1Cl)NCc1ccccc1 | 4µM* | x | -21% | -24%
O=C(CN1C(=O)c2ccccc2C1=O)Nc1sc2c(c1C(=O)NCC1CCCO1)CCC2 (configuration not stated) | 79µM* | 7% | 4% | -20%
O=C1NC(=Nc2ccc(O)cc2)S/C1=C/c1ccco1 | 25µM* | -4% | 0% | 10µM*
CS(=O)(=O)n1nc(-c2ccco2)nc1NCc1ccccc1Cl | -35% | x | 1% | x
COc1cc(OC)c(NC(=O)CC(c2cccs2)N2Cc3ccccc3C2=O)cc1Cl (configuration not stated) | -8% | x | 0% | x
CCOC(=O)c1ccc(NC(=O)c2cn(CCC#N)nc2-c2ccc3c(c2)OCCO3)cc1 | -7% | 1% | -7% | 119%
CNCc1ccccc1Sc1ccc(O)c(O)c1 | 22µM* | 2.5µM* | u | -34%
CCCCNC(=O)c1nn(-c2ccc(C)cc2)c(=O)c2c1c1ccccc1n2C | 12% | x | -3% | x
COc1ccccc1NC(=O)c1nn(C)c2c1CS(=O)(=O)c1ccccc1-2 | 2% | x | 14% | x
CC1COc2ccccc2C1=O (configuration not stated) | x | 3% | x | x
COc1ccc(C2/C=C\CN(CC(C)(C)C)CC(=O)N2Cc2ccc(F)cc2)cc1 (configuration not stated) | 32µM* | -2% | 0% | 111%
Cc1ccc(NC(=O)COC(=O)/C=C/c2ccco2)cc1S(=O)(=O)N(C)C | 25µM* | 3% | -9% | -19%
CCOc1ccc(S(=O)(=O)NCCC(=O)NCc2ccncc2)cc1 | 1% | x | u | -11%
O=C(CSc1nnc(NC2CC2)s1)c1ccc[nH]1 | x | x | x | -16%
O=C(NN1C(=O)C2C3C=CC(O3)C2C1=O)c1cccc(O)c1 (configuration not stated) | 20µM* | 1% | 6% | -22%
CC(=O)c1ccc2c(c1)C1C(Cl)C(Sc3ccccc3[N+](=O)[O-])CC1C(C(=O)O)N2 (configuration not stated) | u | -3% | u | -46%
C=CCN(CC=C)C(=S)Nc1ccc2nsnc2c1 | u | 10µM* | 4% | -20%
CCN(CC)CCN1C(=O)C(=O)/C(=C(/O)c2c(C)[nH]c(C(=O)OC)c2C)C1c1ccccc1 (configuration not stated) | -27% | 2% | 0% | -19%
Cc1ccc(-c2ccccc2NC(=O)C2C3C=CC(C3)C2C(=O)O)o1 (configuration not stated) | 35µM* | -21% | -2% | -22%
CC1(c2nnc(Cc3ccccc3)o2)CC(c2ccc([N+](=O)[O-])cc2)=NO1 (configuration not stated) | 6.3µM* | 3% | 8% | 40%
SMILES | Sm TGR inh | Giardia FBPA inh | AmpC detergent | AmpC no deterg
CC(C)OC(=O)c1ccccc1C(=O)c1ccc(N)c([N+](=O)[O-])c1 | x | -7% | -2% | -17%
CC(=O)N1CCN(C(=O)c2ccc(-n3c(C)ccc3C)cc2)CC1 | -29% | 0% | 3% | 32%
Cc1ccc2c(C(=O)CN3CCOCC3)c(C)[nH]c2c1 | u | 1% | -2% | -13%
Cc1ccc(/C=C2\C(=O)NC(=S)N(c3ccccc3F)C2=O)s1 | 7.9µM* | -10% | 1% | -31%
Cc1ccc(N/N=C2/CCCNC2=O)cc1 | 32µM* | -26% | -14% | -15%
CCCCS(=O)(=O)N1CCc2nc(COc3ccccc3)c3c(c2C1)CO[C@@H](C)C3 | x | 2%[12.9 µM] | x | x
CC1CN(CC(=O)NN=C(c2ccccc2)c2ccccc2)CC(C)O1 (configuration not stated) | 2% | 6% | 5% | 19%
O=[N+]([O-])c1cc(-c2ccc(/C=N\n3cnnc3)o2)cc([N+](=O)[O-])c1 | 40µM* | -7% | 1% | u
O=C(NN=Cc1ccc(F)cc1)c1ccccc1NS(=O)(=O)c1cccs1 | x | x | x | -32%
COc1ccc(C(=O)Nc2ccc(N3CCOCC3)cc2)cc1S(=O)(=O)N1CCOCC1 | 6% | x | 1% | 3%
Cc1ccc2c(CNCCc3ccco3)c(C(=O)O)n(Cc3ccc(F)cc3)c2c1 | 40µM* | x | 0% | x
CCc1ccccc1NC(=O)CC(c1ccc(F)cc1)N1Cc2ccccc2C1=O (configuration not stated) | 1% | x | 13% | x
CCOC(=O)c1cc([N+](=O)[O-])c([N+](=O)[O-])cc1NC(C)=O | 0.5µM* | -22% | -3% | -24%
CCc1ccc(S(=O)(=O)ON2C(=O)c3ccccc3C2=O)cc1 | 1.4µM* | -1% | 35µM* | -5%[2.29 µM]
CC(=O)Nc1ccc(Nc2nc(Cl)nc(Nc3ccc(NC(C)=O)cc3)n2)cc1 | 35µM* | -4% | 0% | -4%
COc1ccc(-c2nc3cc(C(C)C)ccc3o2)cc1NC(=O)c1ccccc1[N+](=O)[O-] | 3% | x | 1% | x
CCCCC/C=C\C/C=C\C/C=C\C/C=C\CCCC(=O)O | 18µM* | 3% | -21% | 144%
CN1CCN(CC(=O)c2ccccc2F)CC1 | 11µM* | u | 4% | -18%
CC(=O)c1ccc(NC(=S)Nc2cccc(Cl)c2C)cc1 | 35µM* | -4% | -11% | -20%
O=C(NCCN1CCOCC1)C1CCCN(S(=O)(=O)c2ccc(F)cc2)C1 (configuration not stated) | -21% | x | 4% | -8%
Cc1nc(NC(=O)c2ccccc2)sc1C1(C)CC(c2c(Cl)cccc2Cl)=NO1 (configuration not stated) | 32µM* | -11% | 9% | -30%
COCC(C)OC(=O)c1c(N)n(Cc2ccco2)c2nc3ccccc3nc12 (configuration not stated) | 10µM* | -7% | -4% | -22%
COCCn1c(C)cc(O)c(C(c2cccc(F)c2)N2CCN(c3ccccc3)CC2)c1=O (configuration not stated) | 7.9µM* | x | 0% | x
Oc1c(C(Nc2ccccn2)c2ccccc2F)ccc2cccnc12 (configuration not stated) | 2µM* | x | 1% | x
COc1ccc(NC(=O)c2ccc([N+](=O)[O-])o2)cc1 | u | -13% | 0% | -5%
O=C(CCn1nnnc1CN1CCOCC1)N1CCC(c2ccccc2F)C1 (configuration not stated) | 25µM* | 1% | 2% | -3%
COc1ccc(Br)cc1C1CC(=O)N2CN(Cc3ccccc3)CSC2=C1C#N (configuration not stated) | 0% | u | u | -41%
CC(=O)N1CCC(=NNc2ccc(S(=O)(=O)N3CCOCC3)cc2[N+](=O)[O-])CC1 | u | 3% | -14% | -19%

Screening results deposited in PubChem by National Center for Advancing Translational Sciences (NCATS).
